# An excerpt weighted towards active compounds, which were near 18% of everything screened.
# Six1-Eya2 blk = Six1/Eya2 interaction inhibition | actives 0.56% (n = 360,000) | AlphaScreen GST-Six1/His-Eya2 binding, biochemical; stronger effect = lower value | activity change, % (no concentration beside the values) | Q15475+O00167; in the data active means activity change below about -65%; inconclusive means mostly about -30% to -63%
#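 AlphaScreen with GST-Six1 and His-Eya2 (5X mix: 250 nM and 500 nM), glutathione donor and nickel acceptor beads; buffer 50 mM Tris pH 8.0, 300 mM NaCl, 1 mM TCEP; 1 h at 37 C in the dark.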
# IL-1B inflam inh = inhibitors of inflammasome signaling (IL-1 beta secretion); actives 4.7% (n = 360,000); activity change, % at 57.5 µM; THP-1 LPS/ATP IL-1B secretion, AlphaLISA, 16 h; stronger effect = lower value; in the data active means activity change below about -50%; inconclusive means mostly about -30% to -49%
#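 Secreted IL-1B measured by AlphaLISA bead assay after 16 h compound exposure of THP-1 cells; compounds (final up to 57.5 uM) added 1 h before LPS (250 ng/mL) and ATP (1.25 mM) stimulation; lower signal means less secretion.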
# TDP1 cell noCPT = qHTS for Inhibitors of human tyrosyl-DNA phosphodiesterase 1 (TDP1): qHTS in cells in absence of CPT. actives 15% (n = 420,000). AID 686978, 2013. Potency, µM (titrated, usually from 46.2 µM), for the others: at the top dose activity change, negative = growth inhibition, hits mostly inhibitors. DT40 Tdp1-/- hTDP1 cells, no CPT, ATP luminescence, 48 h; further: potency means the concentration at half of the fitted maximal effect; nearly all actives have a fitted effect of over 55% in size
#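 Readout: luminescence from CellTiter-Glo after 30 min in the dark at RT. Cells: DT40 Tdp1-/- with stable hTDP1, 400/well. Exposure: compounds alone, ≥48 hr, 37 °C.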
# DT40 TDP1 CPT = DT40-hTDP1 cell growth loss with CPT; chicken DT40 Tdp1-/-;hTDP1 cells + 20 nM CPT, ATP luminescence, 48 h; actives 12% (n = 420,000); Potency, µM (doses to about 46.2 µM), inactives show at the top dose activity change, negative = growth inhibition, actives largely listed as inhibitors; further: potency means the concentration at half of the fitted maximal effect; nearly all actives have a fitted effect of over 55% in size
#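 Cell growth measured by CellTiter-Glo luminescence after a minimum 48 h, 37 C compound exposure with 20 nM CPT in Tdp1-knockout DT40 cells stably expressing hTDP1, seeded 400/well; qHTS titration format.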
# TDP1 block = inhibitors of human tyrosyl-DNA phosphodiesterase TDP1 | Q9NUW8 | actives 0.28% (n = 350,000) | Potency, µM (titrated, usually from 130 µM), without a hit: at the highest dose activity change, negative = inhibition, usual class: inhibitors | recombinant TDP1, AlphaScreen DNA substrate cleavage; further: potency means the concentration at half of the fitted maximal effect; nearly all actives have a fitted effect of over 40% in size
# Target sequence (Q9NUW8 whole entry, looked up): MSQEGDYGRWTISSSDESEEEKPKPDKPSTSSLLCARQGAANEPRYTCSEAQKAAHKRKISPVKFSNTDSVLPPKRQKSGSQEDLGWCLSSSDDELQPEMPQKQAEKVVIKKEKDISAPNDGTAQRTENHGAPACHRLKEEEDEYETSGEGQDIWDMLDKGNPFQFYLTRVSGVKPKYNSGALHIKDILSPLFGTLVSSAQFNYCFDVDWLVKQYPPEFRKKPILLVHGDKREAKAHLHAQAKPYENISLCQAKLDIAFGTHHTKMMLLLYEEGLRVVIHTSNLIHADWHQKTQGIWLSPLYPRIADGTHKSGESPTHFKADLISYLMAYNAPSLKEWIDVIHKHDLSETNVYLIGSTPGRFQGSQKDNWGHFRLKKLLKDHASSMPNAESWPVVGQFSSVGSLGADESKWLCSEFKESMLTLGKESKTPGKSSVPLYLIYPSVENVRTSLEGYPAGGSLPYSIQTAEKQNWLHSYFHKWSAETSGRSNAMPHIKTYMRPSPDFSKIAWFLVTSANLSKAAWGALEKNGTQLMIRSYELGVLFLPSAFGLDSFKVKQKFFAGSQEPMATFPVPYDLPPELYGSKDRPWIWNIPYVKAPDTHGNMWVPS
#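 AlphaScreen read-out: signal falls as enzyme removes the 3' tyrosine-FITC from a 5'-biotinylated DNA oligo (15 nM, 5 min, RT). Enzyme was E. coli-made recombinant Tdp1 at 1 nM, exposed to compound for 15 min beforehand; beads 10 ug/ml, 10 min.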
# CtBP-E1A inh = CtBP/E1A binding inhibition. AlphaScreen GST-E1A/His-CtBP binding, 1536-well; stronger effect = lower value. activity change, % (concentration not given with the values). actives 0.49% (n = 340,000); in the data active means activity change below about -65%; inconclusive means mostly about -30% to -63%
#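 Homogeneous bead-based format: GST-tagged E1A captured on glutathione donor beads, His-tagged CtBP on nickel acceptor beads; compounds precede bead addition by 2 h at 37 °C.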
# An asterisk follows results filed as active; u = inconclusive; x = not tested or not shown; [ ] = dose if it differs, or a comment. Unless noted, the call rests on the fitted dose curve; in most records, active means well fitted curve in the direction sought with a large enough effect; inconclusive means small, poorly fitted or top-dose-only effect, or another doubt; inactive means no such curve, though single readings can be large; an effect the other way counts as inactive or inconclusive. On the % scale 0 is the no-effect control and ±100 the full control effect.
SMILES,Six1-Eya2 blk,IL-1B inflam inh,TDP1 cell noCPT,DT40 TDP1 CPT,TDP1 block,CtBP-E1A inh
CCC(C)(C)C1CCc2[nH]nc(C(=O)NC3CCCC3)c2C1 (configuration not stated),34,u,u,16µM*,-3%,x
S=C(Nc1ccccc1)Nc1nc2ccccc2n1CCOc1ccc(Cl)cc1,0,-88*,16µM*,21µM*,12%,-25
CCOc1ccc(CCN2CN(C3CCCCC3)CNC2=S)cc1OCC,-8,22,18µM*,u,x,-6
O=C(Nc1ccc(C(=O)O)cc1)Nc1ccc([N+](=O)[O-])cc1,-6,7,-5%,13%,x,0
CCOc1ccc(C(=O)/C=C/c2cn(CC(O)CN3CCc4ccccc43)c3ccccc23)cc1 (configuration not stated),x,x,8.2µM*,7.3µM*,10%,x
COC(=O)C1=C[C@@H](C(=O)OC)C2C3=C(C(=O)[C@@]2(C)NC(=O)c2ccccc2)[C@H](c2ccccc2)[C@@H]2C(=O)N(c4ccccc4)C(=O)[C@@H]2[C@@H]3C1 (some centres not stated),x,x,x,x,6%,x
C#CCN(C[C@@H]1[C@@H](OC(=O)NCc2ccccc2F)[C@@H](OC(=O)NCc2ccccc2F)Cn2c(=O)n(CCCCCC)c(=O)n21)S(=O)(=O)c1ccc(C)cc1,-4,u,12µM*,u,x,-4
Cc1c(-c2cccc(Cl)c2)nc2ccccc2c1C(=O)OC/C(O)=C(\C#N)c1nc2ccccc2[nH]1,1,7,21µM*,15µM*,11%,-15
O=C(COc1ccc(-c2ccccc2)cc1)Nc1cccnc1,-1,-28,21µM*,18µM*,0%,8
CC1C2C(c3ccccc3)N(C)C(=O)N(C)C2N(C)C(=O)N1C (configuration not stated),0,0,-18%,-1%,3%,0
COc1ccc2c(CC(=O)OCC(=O)Nc3cc(C)c(C)cc3[N+](=O)[O-])coc2c1,-29,-15,7%,10%,3%,2
COc1ccc(OC)c(N(CCN2C(=O)c3ccccc3C2=O)C(=O)CCl)c1,8,-104*,21µM*,u,x,2
Cc1cc(C)n(-c2nc(NCCN(C)C)c3c4c(sc3n2)CCCC4)n1,4,-98*,6.5µM*,8.2µM*,8%,-4
COc1cc(OC)c2c(-c3cccc(-c4ccc(O)cc4)c3)cc(=O)oc2c1,-6,73,16µM*,u,3%[56.1 µM],-17
CC(NC(=O)c1ccc(Br)o1)c1ccc(-n2ccnc2)cc1 (configuration not stated),-2,-1,u,-24%,3%,5
CN(Cc1ccccc1)c1oc(-c2ccco2)nc1C#N,-23,-71*,-15%,-1%,8%,-25
COc1cc2c(cc1OC)CN(CC(=O)Nc1ccccc1SC)CC2,-4,-29,23µM*,u,6%,-8
CCC(C)NC(=O)COc1ccc(OCc2ccccc2)cc1 (configuration not stated),9,19,26µM*,u,-4%,x
C#CCN(C[C@H]1[C@H](OC(=O)NCCCCCC)[C@H](OC(=O)NCCCCCC)C[C@H]2C(=O)N(c3ccccc3)C(=O)[C@@H]12)S(=O)(=O)c1ccc(C)cc1,-1,u,u,u,x,3
O=C(c1ccc2nc3ccccc3c(=O)n2c1)N1CCN(Cc2ccc3c(c2)OCO3)CC1,-23,u,u,29µM*,6%,-6
O=C(CCS(=O)(=O)c1ccc(Cl)cc1)NCCN1C(=O)S/C(=C\c2ccccc2F)C1=O,-10,0,16µM*,u,5%,-9
c1ccc(-c2noc(-c3ccc4c(c3)OCO4)n2)nc1,0,6,5.2µM*,5.2µM*,-3%,14
C[C@@H]1CN([C@H](C)CO)C(=O)CCCn2nncc2CO[C@H]1CN(C)C(=O)CCC(F)(F)F,0,9,-13%,0%,x,3
CC(C#Cc1c([C@@H](C)Oc2ccccc2)nnn1Cc1ccccc1)Oc1ccccc1 (some centres not stated),30,-20,u,u,u,6
CCc1[nH]nc2c1C(c1ccncc1)C(C#N)=C(N)O2 (configuration not stated),14,u,-9%,-11%,7%,44
SMILES,Six1-Eya2 blk,IL-1B inflam inh,TDP1 cell noCPT,DT40 TDP1 CPT,TDP1 block,CtBP-E1A inh
O=C(NCC1CC1)C1CCCN(S(=O)(=O)c2ccc(-n3cnnn3)cc2)C1 (configuration not stated),2,-2,-11%,4%,-4%,3
COc1ccccc1NS(=O)(=O)c1cc([N+](=O)[O-])ccc1N/N=C/c1c(C)[nH]c2ccccc12,-26,35,u,u,9%,-24
CCCCn1cnc2c1c(=O)[nH]c(=O)n2CCCC,-1,-23,u,u,3%,2
CCC1CN(C(=O)N2CCC(C(=O)NCc3ccc(N(C)C)cc3)CC2)c2ccccc2O1 (configuration not stated),x,x,u,16µM*,3%,x
Cc1c(Cl)cccc1-n1nc(C)c2c(C(=O)NCc3ccccc3)cc(C3CC3)nc21,x,x,-10%,-19%,2%,x
O=C(NCC1CCCO1)C1CCCN(S(=O)(=O)c2cccc(C(F)(F)F)c2)C1 (configuration not stated),-2,4,-23%,-22%,0%,9
CCCCOc1ccc(CSc2nnc(C)n2N)cc1[N+](=O)[O-],-1,2,-3%,-8%,8%,6
COc1ccc(-c2n[nH]c(=S)n2/N=C/C=C/c2ccccc2OC)cc1,7,0,u,u,-13%,-10
O=C(Cc1ccc(OCc2ccccc2)cc1)NCc1ccc2c(c1)OCO2,1,43,7.3µM*,u,x,9
O=C(NC1CC2CCCC(C1)N2CC(=O)N1CCCc2ccccc21)C1CCCCC1 (configuration not stated),1,-9,-30%,-11%,1%,-1
Cc1nn(-c2ccc(N3CCOCC3)nn2)c(C)c1CCC(=O)Nc1ccc(F)cc1,-1,-10,16µM*,-4%,6%,x
CCSc1nc(NCCN(C)C)c2c3c(sc2n1)COC(C)(CC)C3 (configuration not stated),9,u,u,21µM*,4%,-3
